MITF inh = inhibitors of human MITF; AlphaScreen MITF homodimerization, bead proximity signal; AID 1259374; inhibition, % at 2.6 µM; 650,000 compounds, 0.91% hits; O75030; in the data active means inhibition above about 50%;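 further: 0% = vehicle wells with protein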
TEAD-YAP inh = TEAD-YAP interaction inhibition; HEK-TIYL cells, TEAD-Gal4/YAP UAS-luciferase luminescence; inhibition, % at 9.12 µM; 640,000 compounds, 1.4% hits; in the data active means inhibition above about 32%;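 further: 0% = median of test compound wells and 100% = reference inhibitor wells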
FBW7 activator = activators of human E3 ligase FBW7; normalized activity (activation), % at 26.1 µM; 650,000 compounds, 0.13% hits; AlphaScreen FBW7–phospho-cyclin E peptide binding, activator screen; in the data active means normalized activity above about 1.9%;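 further: purified mutant Fbw7 with reduced substrate affinity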
GPR151 activ = activates the human receptor GPR151; PathHunter beta-arrestin GPR151 cells, luminescence; AID 1508602; activation, % at 11.2 µM; 650,000 compounds, 1% hits; in the data active means activation above about 4.9%;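 further: 0% = median of compound wells and 100% = cells with positive control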
Target sequence (Q8TDV0 whole entry, looked up): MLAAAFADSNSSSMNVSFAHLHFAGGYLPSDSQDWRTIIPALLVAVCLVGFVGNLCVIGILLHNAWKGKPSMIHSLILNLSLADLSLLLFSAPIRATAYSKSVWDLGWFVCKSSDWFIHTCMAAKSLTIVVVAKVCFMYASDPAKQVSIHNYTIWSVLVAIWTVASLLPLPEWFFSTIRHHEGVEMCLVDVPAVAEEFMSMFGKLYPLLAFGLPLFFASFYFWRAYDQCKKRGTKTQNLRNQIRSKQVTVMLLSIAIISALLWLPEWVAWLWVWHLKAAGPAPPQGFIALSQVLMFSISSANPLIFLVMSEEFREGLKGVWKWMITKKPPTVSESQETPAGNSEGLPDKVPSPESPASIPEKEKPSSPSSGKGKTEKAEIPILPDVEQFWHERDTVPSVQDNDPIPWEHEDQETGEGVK
* marks the source's active call; other numbers are inactive results. The list is not random: actives were taken first. Their share in the collection is about 3.4%.

What do the screens show for `O=S(=O)(Nc1ccc(N2CCC(NC3CCOCC3)CC2)cc1)c1ccccc1`?
MITF inh: -7; TEAD-YAP inh: -14; FBW7 activator: 0; GPR151 activ: 0

Results for COc1cc(/C=N/NC(=O)COc2ccc3ccccc3c2)ccc1O ?
MITF inh: 8; TEAD-YAP inh: 4; FBW7 activator: 0; GPR151 activ: 1

How did COc1ccc(NS(=O)(=O)c2ccc(Oc3ccccc3OC)cc2)cc1 do in these assays?
MITF inh: 7; TEAD-YAP inh: 33*; FBW7 activator: 0; GPR151 activ: 0

What do the screens show for `O=C(Nc1nonc1-c1nc2ccccc2n1Cc1c(F)cccc1Cl)c1ccccc1Cl`?
MITF inh: -8; TEAD-YAP inh: 65*; FBW7 activator: 0; GPR151 activ: 1

Results for COc1cccc(CN2CCNC(=O)C2CC(=O)N(C)Cc2ccno2)c1 (centres undefined) ?
MITF inh: -11; TEAD-YAP inh: -5; FBW7 activator: 0; GPR151 activ: -1

How did N#CCC(=O)N/N=C/c1cn(CC(=O)Nc2ccc(F)cc2)c2ccccc12 do in these assays?
MITF inh: 1; TEAD-YAP inh: 11; FBW7 activator: 0; GPR151 activ: 2

Results for COc1ccc(OC)c(/C=C2\SC(=Nc3ccc(O)cc3)NC2=O)c1 ?
MITF inh: 5; TEAD-YAP inh: 54*; FBW7 activator: 0; GPR151 activ: 1

Results for CCOC(=O)C1CCN(c2c(-c3ccc(Cl)cc3)c(=O)c2=O)CC1 ?
MITF inh: 5; TEAD-YAP inh: 3; FBW7 activator: 0; GPR151 activ: -2

How did Cc1cc(C)c(C#N)c(SCC(=O)Nc2ccccn2)n1 do in these assays?
MITF inh: 9; TEAD-YAP inh: 86*; FBW7 activator: 0; GPR151 activ: -1

How did CN(C)CCNc1ccnc2c(-c3cc4ccccc4o3)cnn12 do in these assays?
MITF inh: -2; TEAD-YAP inh: 68*; FBW7 activator: 1; GPR151 activ: -2

Results for COc1cccc(CC(=O)N2CCC3(CC2)OCc2ccccc2O3)c1OC ?
MITF inh: 8; TEAD-YAP inh: 5; FBW7 activator: 0; GPR151 activ: 0

Results for OC[C@@H]1CCCN1c1ccnc2c(-c3ccc(F)cc3)cnn12 ?
MITF inh: 2; TEAD-YAP inh: 74*; FBW7 activator: 0; GPR151 activ: -2

What do the screens show for `O=c1[nH]nc(SCc2cccc(Oc3ccccc3)c2)c(=S)[nH]1`?
MITF inh: 5; TEAD-YAP inh: 4; FBW7 activator: 0; GPR151 activ: -1

Results for COc1cccc2ccc(CN3CCC4(CC3)CC4C(=O)N3CCCN(C)CC3)nc12 (centres undefined) ?
MITF inh: -4; TEAD-YAP inh: -16; FBW7 activator: 0; GPR151 activ: 0

What do the screens show for `S=C(NCC1CCCO1)Nc1ccc(I)cc1` (centres undefined)?
MITF inh: 1; TEAD-YAP inh: -45; FBW7 activator: 0; GPR151 activ: 2

What do the screens show for `COC(=O)Cc1c(C)nc2nc(NCc3ccccc3)[nH]n2c1=O`?
MITF inh: 0; TEAD-YAP inh: 7; FBW7 activator: 0; GPR151 activ: 1

What do the screens show for `Cc1n[nH]c(=O)nc1N/N=C/c1ccccc1O`?
MITF inh: 94*; TEAD-YAP inh: 18; FBW7 activator: -1; GPR151 activ: -7

What do the screens show for `CCOC(=O)c1c(NC(=O)CN2CCCCCC2)sc2c1CCCCC2`?
MITF inh: 2; TEAD-YAP inh: 5; FBW7 activator: 0; GPR151 activ: -1

What do the screens show for `O=c1c2c(-c3ccccc3)csc2ncn1/N=C/c1ccc(O)c(O)c1O`?
MITF inh: 62*; TEAD-YAP inh: 11; FBW7 activator: 0; GPR151 activ: -1

Results for CC(C)Oc1ccccc1/C=C(\C#N)C(=O)NCCc1ccccc1 ?
MITF inh: -3; TEAD-YAP inh: 50*; FBW7 activator: 0; GPR151 activ: 4

How did COc1cccc(CNC(=O)Nc2ccc(-c3cn[nH]c3)cc2N(C)CCO)c1 do in these assays?
MITF inh: 40; TEAD-YAP inh: 54*; FBW7 activator: 0; GPR151 activ: -1

What do the screens show for `c1ccc2c(-c3csc(NC4CCCC4)n3)c[nH]c2c1`?
MITF inh: 1; TEAD-YAP inh: -9; FBW7 activator: 5.4*; GPR151 activ: 0
